Experimental data published in PubChem BioAssay (EPA / NIEHS).
Activity calls are given as the source filed them. How the source made its calls: active means hit-call score of the fitted dose curve at least 0.9, where 1 is the maximum; inactive means score below 0.9.

Tests used:
Conditions in all cases: primary human HUVEC with PBMC; actives raise or lower the signal
[1] = read-out: Macrophage colony-stimulating factor (MCSF), CSF1 (gene 1435); assay: BSK_LPS_MCSF: BioMAP Diversity Plus: LPS Assay for Macrophage colony-stimulating factor (MCSF) Biomarker Activity (AID 2283083)
Summary of the method: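 HUVEC–PBMC co-culture, M-CSF measured by ELISA 24 h after chemical dosing. Fitted in both directions relative to DMSO as negative control; overt cytotoxicity assessed by SRB total-protein staining in parallel cultures.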

[2] = read-out: Tissue Factor, F3 (gene 2152); assay: BSK_LPS_TissueFactor: BioMAP Diversity Plus: LPS Assay for Tissue Factor Biomarker Activity (AID 2283084)
Summary of the method: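 Human umbilical vein endothelial cells co-cultured with PBMC were dosed with compound. Cell-surface CD142 was measured by ELISA 24 h later. Activity was fitted bidirectionally against DMSO, with SRB total-protein staining in parallel cultures for cytotoxicity.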

[3] = read-out: Tumor necrosis factor (Homo sapiens) (UniProt P01375); assay: BSK_LPS_TNFa: BioMAP Diversity Plus: LPS Assay for Tumour Necrosis Factor alpha (TNFa) Biomarker Activity (AID 2283085)
Summary of the method: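 Read-out is ELISA of TNFa in primary human endothelial cell–PBMC co-cultures at 24 h after compound. Activity in either direction was fitted against DMSO.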

[4] = read-out: Vascular cell adhesion molecule 1 (VCAM1), VCAM1 (gene 7412); assay: BSK_LPS_VCAM1: BioMAP Diversity Plus: LPS Assay for Vascular cell adhesion molecule 1 (VCAM1) Biomarker Activity (AID 2283086)
Summary of the method: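 HUVEC + PBMC co-culture, LPS system; compound 24 h; VCAM-1 by ELISA; bidirectional fit vs DMSO control; parallel SRB (0.1%, TCA-fixed, 560 nm) for cytotoxicity.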

CD38, CD38 (gene 952) = assay: BSK_SAg_CD38: BioMAP Diversity Plus: SAg Assay for CD38 Biomarker Activity (AID 2283087)
Summary of the method: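 Human HUVEC plus PBMC co-culture stimulated with superantigen; CD38 measured by ELISA 24 h after chemical dosing. Fluorescence read-out, bidirectional fit against DMSO; cytotoxicity tracked in parallel by SRB and Alamar Blue.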

CD40, CD40 (gene 958) = assay: BSK_SAg_CD40: BioMAP Diversity Plus: SAg Assay for CD40 Biomarker Activity (AID 2283088)
Summary of the method: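 HUVEC plus PBMC co-culture, superantigen-activated, with CD40 read by ELISA 24 h after dosing. Curves fitted in both directions against DMSO. Overt cytotoxicity checked by parallel SRB total-protein staining.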

CD69, CD69 (gene 969) = assay: BSK_SAg_CD69: BioMAP Diversity Plus: SAg Assay for CD69 Biomarker Activity (AID 2283089);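 on AC50: cell surface CD69 protein quantified by ELISA with fluorescence detection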
Summary of the method: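 Primary human vascular co-culture (umbilical vein endothelium with peripheral blood mononuclear cells) exposed to test chemical for 24 h. CD69 levels quantified by fluorescence ELISA; DMSO served as negative control for bidirectional fitting.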

[5] = read-out: Monocyte Chemoattractant Protein-1 (MCP1), CCL2 (gene 6347); assay: BSK_SAg_MCP1: BioMAP Diversity Plus: SAg Assay for Monocyte Chemoattractant Protein-1 (MCP1) Biomarker Activity (AID 2283090)
Summary of the method: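 MCP-1 levels in the endothelial–PBMC SAg co-culture were quantified by ELISA at 24 h post-dosing; both increases and decreases versus DMSO scored. Cytotoxicity monitored by SRB total protein in parallel cultures.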

[6] = read-out: E-selectin (Homo sapiens) (UniProt P16581); assay: BSK_SAg_Eselectin: BioMAP Diversity Plus: SAg Assay for Eselectin Biomarker Activity (AID 2283091)
Summary of the method: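 Human umbilical vein endothelial cells co-cultured with peripheral blood mononuclear cells, SAg system. E-selectin is measured by ELISA 24 h after dosing and fitted bidirectionally against DMSO. Cytotoxicity is checked by SRB staining of parallel cultures.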

[7] = read-out: Monokine induced gamma interferon (MIG), CXCL9 (gene 4283); assay: BSK_SAg_MIG: BioMAP Diversity Plus: SAg Assay for Monokine induced gamma interferon (MIG) Biomarker Activity (AID 2283092)
Summary of the method: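 Endothelial cells and PBMC were co-cultured, exposed to test chemicals, and sampled 24 h later. MIG was measured by ELISA, and responses were fitted in both directions relative to DMSO.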

Chain of Tumor necrosis factor (Homo sapiens) (P01375 whole entry, looked up): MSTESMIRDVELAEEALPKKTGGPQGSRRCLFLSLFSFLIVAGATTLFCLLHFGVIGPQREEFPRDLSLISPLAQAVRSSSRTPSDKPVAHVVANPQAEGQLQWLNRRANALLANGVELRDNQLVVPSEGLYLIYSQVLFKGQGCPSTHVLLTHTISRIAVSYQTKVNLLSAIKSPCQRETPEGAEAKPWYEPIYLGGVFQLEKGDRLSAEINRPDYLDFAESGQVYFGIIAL
Chain of E-selectin (Homo sapiens) (P16581 whole entry, looked up): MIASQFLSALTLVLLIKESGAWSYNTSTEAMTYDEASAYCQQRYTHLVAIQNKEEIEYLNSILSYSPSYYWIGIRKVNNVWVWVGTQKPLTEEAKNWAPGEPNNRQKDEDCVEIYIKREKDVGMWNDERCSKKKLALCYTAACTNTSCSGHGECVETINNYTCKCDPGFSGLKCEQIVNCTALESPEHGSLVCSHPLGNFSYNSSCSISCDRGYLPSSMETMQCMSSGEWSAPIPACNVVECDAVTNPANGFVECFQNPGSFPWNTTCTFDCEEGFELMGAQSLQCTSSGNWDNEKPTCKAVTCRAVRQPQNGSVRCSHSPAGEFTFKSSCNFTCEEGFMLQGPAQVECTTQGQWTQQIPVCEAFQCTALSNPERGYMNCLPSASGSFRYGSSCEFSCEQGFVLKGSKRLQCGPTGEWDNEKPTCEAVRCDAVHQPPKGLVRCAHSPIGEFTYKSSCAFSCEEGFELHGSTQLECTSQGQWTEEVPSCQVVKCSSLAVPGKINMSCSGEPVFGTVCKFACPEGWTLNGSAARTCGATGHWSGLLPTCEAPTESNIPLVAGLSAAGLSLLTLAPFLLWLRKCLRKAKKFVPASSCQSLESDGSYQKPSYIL

Row | Structure (SMILES) | outcome [1] | outcome [2] | outcome [3] | outcome [4] | outcome (CD38, CD38 (gene 952)) | outcome (CD40, CD40 (gene 958)) | outcome (CD69, CD69 (gene 969)) | outcome [5] | outcome [6] | outcome [7] | AC50 (CD69, CD69 (gene 969)) | AC50 [1] | AC50 [2] | AC50 [3] | AC50 [4] | AC50 (CD38, CD38 (gene 952)) | AC50 (CD40, CD40 (gene 958)) | AC50 [5] | AC50 [6] | AC50 [7]
1 | Clc1cccc(Cl)c1 | inactive | inactive | inactive | inactive | inactive | inactive | inactive | inactive | inactive | inactive |  |  |  |  |  |  |  |  |  | 
2 | C#CCOC(=O)/C=C(C)/C=C/CC(C)CCCC(C)C (stereo not given) | inactive | inactive | inactive | inactive | inactive | inactive |  | inactive | inactive | inactive | 20 µM (active) |  |  |  |  |  |  |  |  | 
3 | O=C(N[C@H]1CN2CCC1CC2)c1ccc2c(c1)OCCO2 | inactive | inactive | inactive | inactive | inactive | inactive | inactive | inactive | inactive | inactive |  |  |  |  |  |  |  |  |  | 
4 | Cc1cc(C)cc(C)c1 | inactive | inactive | inactive | inactive | inactive | inactive | inactive | inactive | inactive | inactive |  |  |  |  |  |  |  |  |  | 
5 | O=C1C=CC(=O)c2ccccc21 |  |  |  |  |  |  |  |  |  |  | 0.836 µM (active) | 1.82 µM (active) | 1.52 µM (active) | 0.623 µM (active) | 2 µM (active) | 1.04 µM (active) | 2.17 µM (active) | 2.39 µM (active) | 1.12 µM (active) | 1.53 µM (active)
6 | C=CC(Cl)CCl (stereo not given) | inactive | inactive | inactive | inactive | inactive |  | inactive | inactive | inactive | inactive |  |  |  |  |  |  | 0.478 µM (active) |  |  | 
7 | Nc1c(Oc2ccccc2)cc(O)c2c1C(=O)c1ccccc1C2=O | inactive |  | inactive | inactive |  |  | inactive |  |  | inactive |  |  | 2.54 µM (active) |  |  | 10 µM (active) | 7.45 µM (active) | 0.803 µM (active) | 0.795 µM (active) | 
8 | Cc1cc(Cl)ccc1N | inactive | inactive | inactive | inactive | inactive | inactive | inactive | inactive | inactive | inactive |  |  |  |  |  |  |  |  |  | 
9 | CCOP(=O)(OCC)SCCSCC | inactive | inactive | inactive | inactive | inactive | inactive | inactive | inactive | inactive | inactive |  |  |  |  |  |  |  |  |  | 
10 | CCOP(=S)(OCC)SCS(=O)(=O)C(C)(C)C | inactive | inactive | inactive | inactive | inactive | inactive | inactive | inactive | inactive | inactive |  |  |  |  |  |  |  |  |  | 
11 | c1ccc(-c2cccc(-c3ccccc3)c2)cc1 |  |  | inactive |  |  |  |  |  |  | inactive | 30.9 µM (active) | 30.2 µM (active) | 32.7 µM (active) |  | 27.3 µM (active) | 30.5 µM (active) | 29.4 µM (active) | 32.5 µM (active) | 33.1 µM (active) | 
12 | CC(C=O)Cc1ccc2c(c1)OCO2 (stereo not given) | inactive | inactive | inactive | inactive | inactive | inactive | inactive | inactive | inactive | inactive |  |  |  |  |  |  |  |  |  | 
13 | Oc1c(Br)cc(Br)cc1Br | inactive | inactive | inactive | inactive |  |  |  | inactive |  | inactive | 35 µM (active) |  |  |  |  | 30.3 µM (active) | 20 µM (active) |  | 20 µM (active) | 
14 | CC(C)(C)c1ccccc1O | inactive | inactive | inactive | inactive | inactive | inactive | inactive | inactive | inactive | inactive |  |  |  |  |  |  |  |  |  | 
15 | OCCN(CCO)CCO | inactive | inactive | inactive | inactive | inactive | inactive | inactive | inactive | inactive | inactive |  |  |  |  |  |  |  |  |  | 
16 | Cc1ccccc1OP(=O)(Oc1ccccc1C)Oc1ccccc1C |  |  | inactive |  |  |  |  |  |  |  | 13.8 µM (active) | 11.2 µM (active) | 27.5 µM (active) |  | 11.4 µM (active) | 28.9 µM (active) | 12.5 µM (active) | 14.8 µM (active) | 30.6 µM (active) | 33.6 µM (active)
17 | CCOP(=O)(OCC)OC(=CCl)c1ccc(Cl)cc1Cl |  |  | inactive | inactive | inactive |  |  | inactive |  | inactive | 20 µM (active) | 22.5 µM (active) | 11.9 µM (active) |  |  |  | 20 µM (active) |  | 28.6 µM (active) | 
18 | CC(C)N(C(=O)CCl)c1ccccc1 |  | inactive |  |  |  |  |  |  |  |  | 20 µM (active) | 20 µM (active) |  | 26 µM (active) | 18 µM (active) | 20 µM (active) | 27.5 µM (active) | 27.9 µM (active) | 20 µM (active) | 31.1 µM (active)
19 | Oc1cccc(-c2ccccc2)c1 | inactive |  | inactive |  | inactive |  | inactive |  |  | inactive |  |  | 33.3 µM (active) |  | 20 µM (active) |  | 30.8 µM (active) | 20 µM (active) | 33.6 µM (active) | 
20 | Clc1cccc(Cl)c1Cl | inactive | inactive | inactive | inactive | inactive | inactive | inactive | inactive | inactive | inactive |  |  |  |  |  |  |  |  |  | 
21 | CCCCCCCCCCCCc1cccc(S(=O)(=O)O)c1 | inactive | inactive | inactive | inactive | inactive | inactive | inactive | inactive | inactive | inactive |  |  |  |  |  |  |  |  |  | 
22 | Nc1ccc(N)cc1 | inactive |  | inactive | inactive | inactive | inactive | inactive | inactive | inactive | inactive |  |  | 5.53 µM (active) |  |  |  |  |  |  | 
23 | N#CCCC(Br)(C#N)CBr (stereo not given) |  |  |  |  |  |  |  |  |  |  | 17 µM (active) | 10.6 µM (active) | 21.4 µM (active) | 13 µM (active) | 9.05 µM (active) | 10.2 µM (active) | 11.2 µM (active) | 20 µM (active) | 20 µM (active) | 30 µM (active)
24 | Cc1ccc(OP(=O)(Oc2ccc(C)cc2C)Oc2ccc(C)cc2C)c(C)c1 |  | inactive |  | inactive | inactive |  |  |  | inactive | inactive | 20 µM (active) | 10.7 µM (active) |  | 34.1 µM (active) |  |  | 20 µM (active) | 5.89 µM (active) |  | 
25 | COc1ccccc1N | inactive | inactive | inactive | inactive | inactive | inactive | inactive | inactive | inactive | inactive |  |  |  |  |  |  |  |  |  | 
26 | [Cl][Sn]([c]1ccccc1)([c]1ccccc1)[c]1ccccc1 |  |  |  |  |  |  |  |  |  |  | 0.176 µM (active) | 0.138 µM (active) | 0.308 µM (active) | 0.134 µM (active) | 0.195 µM (active) | 0.141 µM (active) | 0.146 µM (active) | 0.327 µM (active) | 0.227 µM (active) | 0.259 µM (active)
27 | CCOC(=O)CCN(SN(C)C(=O)Oc1cccc2c1OC(C)(C)C2)C(C)C | inactive | inactive | inactive |  |  |  |  |  |  |  | 29.3 µM (active) |  |  |  | 20 µM (active) | 30 µM (active) | 29.6 µM (active) | 32 µM (active) | 27.7 µM (active) | 35.4 µM (active)
